High-throughput results: PubChem BioAssay, National Center for Advancing Translational Sciences (NCATS)
SNCA expr inh: SNCA gene expression inhibition; HEK-293 SNCA-luciferase knock-in, luminescence, 24 h; Potency, µM (highest dose often 57.2 µM), for the others: at the top dose activity change, negative = inhibition, usual class: inhibitors; actives 0.17% (n = 140,000); AID 1671194;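 also: plate controls were DMSO cells for no effect and cell-free wells for full effect; nearly all actives have a fitted effect of over 45% in size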
NIH3T3 tox: cytotoxic compounds in NIH 3T3 cells; NIH 3T3 viability, CellTiter-Glo ATP luminescence, 48-72 h; Potency, µM (titrated, usually from 96.7 µM), without a hit: at the highest dose activity change, negative = cytotoxicity, most hits filed as inhibitors; actives 4.3% (n = 94,000); AID 1345082; also: nearly all actives have a fitted effect of over 55% in size
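ATP-dependent luminescence (CellTiter-Glo) served as the viability signal for NIH 3T3 cells treated with compound for 48 or 72 hr at 37 °C.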
HEK293 tox: kills HEK 293 cells; HEK 293 viability, ATP luminescence (CellTiter-Glo), 48-72 h; Potency, µM (doses to about 115 µM), for the others: at the top dose activity change, negative = cytotoxicity, actives largely listed as inhibitors; actives 6.6% (n = 94,000); AID 1345083; also: nearly all actives have a fitted effect of over 60% in size
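Luminescence from cellular ATP, measured with CellTiter-Glo, indicates HEK 293 viability. Cells plated at 250 cells/well are treated with compound for 48 or 72 hr at 37 degree Celsius before reagent addition.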
hNpr1 antagonist: blocks ANP-stimulated signaling of human Npr1 receptor; Potency, µM (titrated, usually from 46.3 µM), without a hit: at the highest dose activity change, negative = inhibition, hits mostly inhibitors; P16066; HEK293 hNpr1 GloSensor cGMP, ANP-stimulated luminescence; actives 1.6% (n = 76,000); calls by dose curve; also: nearly all actives have a fitted effect of over 60% in size
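Compound pre-incubated 30 min at room temperature on GloSensor-loaded HEK293 cells stably carrying hNpr1 and the pGS-40F cGMP biosensor. Stimulation uses hNppA at 0.1 nM final; luminescence is taken at baseline and 20 min post-agonist.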
HEK293 viab: counter-screen for SNCA expression inhibitors: cell viability | HEK-293-SNCA-luc viability, GF-AFC fluorescence, 24 h | Potency, µM (titrated, usually from 57.1 µM), for the others: at the top dose activity change, negative = cytotoxicity, usual class: cytotoxic | actives 0.12% (n = 150,000) | AID 1671193;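 also: 0% = DMSO-treated cells and -100% = medium-only wells without cells; nearly all actives have a fitted effect of over 30% in size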
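Cytotoxicity counterscreen: after 24 h compound treatment of genome-edited SNCA-luciferase HEK-293 cells, live-cell protease substrate GF-AFC read by fluorescence after 30 min; activity scaled between DMSO (0%) and medium-only (-100%), curves Hill-fitted.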
Luciferase inh: inhibitors of firefly (Photinus pyralis) luciferase; AID 1347043; purified P. pyralis luciferase, luminescence, biochemical; actives 2.5% (n = 76,000); Potency, µM (top dose mostly 115 µM), usual class: inhibitors; also: nearly all actives have a fitted effect of over 65% in size
Target sequence (P08659 whole entry, looked up): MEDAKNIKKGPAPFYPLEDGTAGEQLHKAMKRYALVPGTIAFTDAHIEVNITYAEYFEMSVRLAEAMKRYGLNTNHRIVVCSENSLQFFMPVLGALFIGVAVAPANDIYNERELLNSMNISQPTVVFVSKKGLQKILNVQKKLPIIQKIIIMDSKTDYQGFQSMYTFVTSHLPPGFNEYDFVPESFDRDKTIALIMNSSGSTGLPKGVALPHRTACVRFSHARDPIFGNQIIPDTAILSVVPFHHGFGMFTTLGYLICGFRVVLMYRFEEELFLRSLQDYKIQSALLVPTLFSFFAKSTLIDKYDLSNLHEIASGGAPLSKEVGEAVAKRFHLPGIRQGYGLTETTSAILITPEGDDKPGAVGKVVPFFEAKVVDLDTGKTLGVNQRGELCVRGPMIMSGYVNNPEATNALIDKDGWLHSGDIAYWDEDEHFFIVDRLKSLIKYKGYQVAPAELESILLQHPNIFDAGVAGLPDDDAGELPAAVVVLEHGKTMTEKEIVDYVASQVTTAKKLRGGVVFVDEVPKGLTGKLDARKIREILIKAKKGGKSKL
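Inhibitors were tested against purified firefly luciferase in a biochemical, low-substrate format (both substrates at 10uM) and luminescence measured with a CCD imager.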
Active calls of the source: *; i = inactive; u = inconclusive; x = no result shown; [ ] = another dose, or the depositor's remark. Sampled rows, rich in hits. Any-hit rate of the full collection: about 7.2%. Unless noted, calls follow the shape of the dose curve; as a rule, active = well fitted curve in the direction sought with a large enough effect; inconclusive = small, poorly fitted or top-dose-only effect, or another doubt; inactive = no such curve, though single readings can be large; an effect the other way counts as inactive or inconclusive. Unless noted, % is scaled to controls: 0 for no effect and ±100 for the full control effect; potency is read from the fitted curve at half-maximal effect.

SMILES	SNCA expr inh	NIH3T3 tox	HEK293 tox	hNpr1 antagonist	HEK293 viab	Luciferase inh
CNC(=O)N1CCC(C2CCN(C(=O)c3ccc(Cl)s3)C2)CC1 (stereo unspecified)	-8%	-2%	-6%	5%	-1%[12.5 µM]	i
COc1cccc(C2CCN(Cc3cn(-c4ccccc4)nn3)C2)c1OC (stereo unspecified)	-22%	u	79µM*	-4%	-10%	i
O=C(CN1CCCc2nc(-c3ccncc3)ncc2C1=O)NCCN1CCOCC1	u	-1%	-4%	-21%	0%	i
O=C(C1CCCC1)N1CCCN(c2ccnc3ccnn23)CC1	13%[87.6 µM]	u	u	x	0%[87.6 µM]	x
COc1ccccc1-c1cccc(CN2CCCC(C(=O)N3CCN(C(C)=O)CC3)C2)c1 (stereo unspecified)	-2%	-32%	u	x	18%	x
COCC1CN(C)CC12CCN(C(=O)c1nccc3ccccc13)CC2 (stereo unspecified)	4%	0%	u	-18%	-7%	i
O=C1Nc2ccccc2CC12CN(Cc1ccc(F)c(F)c1F)C2	-9%	-23%	u	x	-1%	x
N#Cc1cc(CN2CCCC(C(=O)Nc3cccc(-c4ccc(F)cc4)c3)C2)c[nH]1 (stereo unspecified)	u	18µM*	25µM*	-25%	u	i
COc1ccc(Cl)cc1NC(=O)C1CN(S(C)(=O)=O)CC12CCCCC2 (stereo unspecified)	u	u	u	-22%	-7%	i
CCN(Cc1ccncc1)C(=O)c1cc(-c2cnn(CC)c2)nc2cc(C)ccc12	3%	2.8µM*	u	-11%	-13%	u
Cc1ccc2nc(CO[C@H]3CN(CC4CC4)C[C@H]3F)[nH]c2c1	76%[87.6 µM]	-7%[138 µM]	-21%[172 µM]	-12%[70.6 µM]	4%[87.6 µM]	i
COc1ccc(CN2Cc3[nH]cnc3C[C@H]2C(=O)NCc2ccc(Cl)cc2)c2ccccc12	u	u	u	u	u	i
COc1ccc(F)cc1-c1ccc(CN2CCC(NC(=O)Nc3ccc(C)c(F)c3)C2)cc1 (stereo unspecified)	x	16µM*	25µM*	x	x	x
COc1ccc(C(=O)NC[C@@H]2C=C(C)[C@H](Cc3nc4ccncc4[nH]3)C[C@H]2C(C)C)cc1	-23%[87.6 µM]	u	89µM*	-27%[70.6 µM]	u	i
OC[C@H]1CCN(Cc2ccc(-c3ccn[nH]3)o2)C[C@H]1O	-13%	-9%	5%	2%	0%	i
COc1ccc(-c2nnc3ccc(N4CCc5ccccc5C4)nn23)nc1	-30%[87.6 µM]	u	56µM*	-4%[70.6 µM]	-17%[87.6 µM]	i
CNC(=O)CCc1ccc2c(c1)CN(C(C)=O)CCO2	29%	-7%	-4%	5%	-2%[12.5 µM]	i
Cc1cc(=O)n(CC(=O)NCc2ccc(F)cc2)c(N2CCc3ccccc3C2)n1	u	u	45µM*	-25%	-23%	i
Clc1cccc(-c2ccc(CNc3ncncn3)o2)c1	7%	u	32µM*	u	-1%	u
CN1c2cc(C(=O)N3CCN(c4cccc(Cl)c4)CC3)ccc2C(=O)N2CCCC21 (stereo unspecified)	-25%	-15%	79µM*	-5%	10%[12.5 µM]	i
COc1ccc(N2CCN(c3nc(C(=O)NCc4ccccc4C)cs3)CC2)cc1	-12%	u	28µM*	-28%	-17%	i
CC[C@H]1CN(C(=O)C2CC2)CC[C@H]1CC(=O)NCc1ccccc1	-19%[87.6 µM]	i	0%[172 µM]	6%[70.6 µM]	5%[87.6 µM]	i
COc1cccc(-c2nc(-c3c(C)noc3C)cc3c2cc(C)n3C)c1OC	120%[87.6 µM]	25µM*	u	2%[70.6 µM]	4%[87.6 µM]	i
c1cc(-c2nc(-c3ccc(OC4CNC4)cc3)no2)ccn1	65%	u	u	-3%	7%	u
Cn1nccc1C(=O)N1C[C@@H](Oc2cccnc2)C[C@H]1C(=O)N1CCCC1	-12%	3%	-2%	-6%	8%	i
SMILES	SNCA expr inh	NIH3T3 tox	HEK293 tox	hNpr1 antagonist	HEK293 viab	Luciferase inh
CN1c2cc(C(=O)Nc3ccc(C(N)=O)cc3)ccc2C(=O)N2CCCCCC21 (stereo unspecified)	51%	u	u	0%	18%[12.5 µM]	i
Cc1ccc(C(=O)N2CCC23Cc2ccccc2NC3=O)cc1 (stereo unspecified)	35%[87.6 µM]	-18%[138 µM]	100µM*	0%[70.6 µM]	-23%[87.6 µM]	i
O=C(c1noc(-c2ccc(F)cc2)n1)N1CCN(c2ccccc2)CC1	32%	-32%	u	-7%	0%	40µM*
O=C(N[C@@H]1CN(Cc2ccccn2)CCC[C@H]1O)c1ccc(OCc2ccccc2)cc1	-16%[87.6 µM]	u	89µM*	-10%[70.6 µM]	-15%[87.6 µM]	i
COc1ccc2cc1Nc1ccc(cc1)C[C@H](NCc1cccc(O)c1)C(=O)N(C)[C@@H](C(=O)Nc1ccccc1)C2	4%	u	u	-30%	-11%	i
Cc1ccc(C2Cn3nnc(C(=O)N4CCC(C(=O)NC5CCCC5)CC4)c3CO2)cc1 (stereo unspecified)	u	i	6%	1%	u	11µM*
COCCN1C(=O)[C@@H]2C[C@@H](CN2C)Oc2ccccc21	13%[87.6 µM]	4%[174 µM]	i	-2%[70.6 µM]	5%[87.6 µM]	i
O=C1COCC2(CN(Cc3cc(F)ccc3F)C2)CN1Cc1ccccc1	u	-27%[138 µM]	100µM*	1%[70.6 µM]	-7%[87.6 µM]	i
O=C1NCN(Cc2ccc(Cl)cc2)C12CCN(Cc1ccc(C(F)(F)F)cc1)CC2	32%	u	40µM*	-21%	6%	i
Cc1noc([C@H]2CCN(C(=O)c3ccnn3C)C[C@H]2NC(=O)C2CC2)n1	u	-11%	8%	-1%	-16%	i
Cc1cc(C(=O)N2CCCC3(COc4ccccc4S(=O)(=O)N3)C2)no1 (stereo unspecified)	-6%	5%	i	x	1%	x
Cn1c2c(c3cc(F)ccc31)CN(C(=O)Nc1ccc(Cl)cc1)CC2	98%	28µM*	u	-15%	3%	25µM*
COc1ccccc1CNC(=O)C[C@@H]1CCNC[C@@H]1Cc1cc(C(C)(C)C)on1	-6%[87.6 µM]	100µM*	100µM*	-13%[70.6 µM]	-20%[87.6 µM]	i
CCN(CC)c1ccc(NC(=O)CCn2ccn3nc4c(c3c2=O)CCCC4)c(C)c1	-29%	40µM*	u	-3%	u	i
CNC(=O)c1cc(-c2ccc(OC)c(OC)c2)cc2c1OCCN2Cc1cccnc1	62%[87.6 µM]	22µM*	-12%[172 µM]	2%[70.6 µM]	-5%[87.6 µM]	i
O=C1CN(c2ccc(C(=O)N3C[C@@H](C(=O)O)[C@H](C4CC4)C3)cc2)C(=O)N1	-7%	-12%	-8%	-9%	12%	i
O=C(NCCN1CCCCC1)c1ccc(-c2ccc(N3CCSCC3)nc2)cc1	59%	28µM*	35µM*	-21%	3%	i
